CYP2C19 inhib: inhibitors of human CYP2C19; CYP2C19 Supersomes, luciferin-H EGE luminescence, 30 min; inhibition, % at 5 µM; 96,000 compounds, 21% hits; AID 778;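 active means CYP2C19 inhibition above a set limit at 5 µM in the primary screen, cut at about 50% in these data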;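 further: plate controls were negative control wells for no effect and 2.5 mM tranylcypromine positive control for full effect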
CYP2C9 inhib: human CYP2C9 inhibition | P11712 | CYP2C9 Supersomes, luciferin-H conversion, luminescence | inhibition, % at 5 µM | 96,000 compounds, 20% hits | AID 777;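 active means blocking of liver enzyme CYP2C9 beyond about 50% at 5 µM, limit read from the data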
CYP2C9 act: activators of human CYP2C9 | P11712 | recombinant CYP2C9, luciferin-H conversion, luminescence; stronger effect = higher value; factor 1 = untreated enzyme, 0 = blocked | activation factor at 5 µM | 96,000 compounds, 1.4% hits | AID 1024;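 active means activation factor of 2 or more for CYP2C9 at a 5 µM dose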;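 further: 0 = sulfaphenazole-blocked wells and 1 = vehicle-only wells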
CYP2C19 activ: activators of human cytochrome P450 2C19; 96,000 tested, under 10 active; recombinant CYP2C19, luciferin-H EGE luminescence; stronger effect = higher value; 0 = fully inhibited enzyme, 1 = untreated enzyme; AID 1025; P33261; activation factor at 5 µM;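 active means activation factor of at least 2 at 5 µM in the primary screen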;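 further: 0 = wells with 2.5 mM tranylcypromine and 1 = vehicle-only wells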
Cav32 inh: inhibitors of human Cav3.2 T-type calcium channel; AID 449739; Cav3.2-expressing cells, Fluo-4 calcium fluorescence FDSS; stronger effect = lower value; B-score at 10 µM; 100,000 compounds, 4% hits; O95180;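 active means single-dose well whose peak fluorescence ratio is a statistical outlier from its plate by either plate-standardised score or position-corrected B-score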
Target sequence (O95180 whole entry, looked up): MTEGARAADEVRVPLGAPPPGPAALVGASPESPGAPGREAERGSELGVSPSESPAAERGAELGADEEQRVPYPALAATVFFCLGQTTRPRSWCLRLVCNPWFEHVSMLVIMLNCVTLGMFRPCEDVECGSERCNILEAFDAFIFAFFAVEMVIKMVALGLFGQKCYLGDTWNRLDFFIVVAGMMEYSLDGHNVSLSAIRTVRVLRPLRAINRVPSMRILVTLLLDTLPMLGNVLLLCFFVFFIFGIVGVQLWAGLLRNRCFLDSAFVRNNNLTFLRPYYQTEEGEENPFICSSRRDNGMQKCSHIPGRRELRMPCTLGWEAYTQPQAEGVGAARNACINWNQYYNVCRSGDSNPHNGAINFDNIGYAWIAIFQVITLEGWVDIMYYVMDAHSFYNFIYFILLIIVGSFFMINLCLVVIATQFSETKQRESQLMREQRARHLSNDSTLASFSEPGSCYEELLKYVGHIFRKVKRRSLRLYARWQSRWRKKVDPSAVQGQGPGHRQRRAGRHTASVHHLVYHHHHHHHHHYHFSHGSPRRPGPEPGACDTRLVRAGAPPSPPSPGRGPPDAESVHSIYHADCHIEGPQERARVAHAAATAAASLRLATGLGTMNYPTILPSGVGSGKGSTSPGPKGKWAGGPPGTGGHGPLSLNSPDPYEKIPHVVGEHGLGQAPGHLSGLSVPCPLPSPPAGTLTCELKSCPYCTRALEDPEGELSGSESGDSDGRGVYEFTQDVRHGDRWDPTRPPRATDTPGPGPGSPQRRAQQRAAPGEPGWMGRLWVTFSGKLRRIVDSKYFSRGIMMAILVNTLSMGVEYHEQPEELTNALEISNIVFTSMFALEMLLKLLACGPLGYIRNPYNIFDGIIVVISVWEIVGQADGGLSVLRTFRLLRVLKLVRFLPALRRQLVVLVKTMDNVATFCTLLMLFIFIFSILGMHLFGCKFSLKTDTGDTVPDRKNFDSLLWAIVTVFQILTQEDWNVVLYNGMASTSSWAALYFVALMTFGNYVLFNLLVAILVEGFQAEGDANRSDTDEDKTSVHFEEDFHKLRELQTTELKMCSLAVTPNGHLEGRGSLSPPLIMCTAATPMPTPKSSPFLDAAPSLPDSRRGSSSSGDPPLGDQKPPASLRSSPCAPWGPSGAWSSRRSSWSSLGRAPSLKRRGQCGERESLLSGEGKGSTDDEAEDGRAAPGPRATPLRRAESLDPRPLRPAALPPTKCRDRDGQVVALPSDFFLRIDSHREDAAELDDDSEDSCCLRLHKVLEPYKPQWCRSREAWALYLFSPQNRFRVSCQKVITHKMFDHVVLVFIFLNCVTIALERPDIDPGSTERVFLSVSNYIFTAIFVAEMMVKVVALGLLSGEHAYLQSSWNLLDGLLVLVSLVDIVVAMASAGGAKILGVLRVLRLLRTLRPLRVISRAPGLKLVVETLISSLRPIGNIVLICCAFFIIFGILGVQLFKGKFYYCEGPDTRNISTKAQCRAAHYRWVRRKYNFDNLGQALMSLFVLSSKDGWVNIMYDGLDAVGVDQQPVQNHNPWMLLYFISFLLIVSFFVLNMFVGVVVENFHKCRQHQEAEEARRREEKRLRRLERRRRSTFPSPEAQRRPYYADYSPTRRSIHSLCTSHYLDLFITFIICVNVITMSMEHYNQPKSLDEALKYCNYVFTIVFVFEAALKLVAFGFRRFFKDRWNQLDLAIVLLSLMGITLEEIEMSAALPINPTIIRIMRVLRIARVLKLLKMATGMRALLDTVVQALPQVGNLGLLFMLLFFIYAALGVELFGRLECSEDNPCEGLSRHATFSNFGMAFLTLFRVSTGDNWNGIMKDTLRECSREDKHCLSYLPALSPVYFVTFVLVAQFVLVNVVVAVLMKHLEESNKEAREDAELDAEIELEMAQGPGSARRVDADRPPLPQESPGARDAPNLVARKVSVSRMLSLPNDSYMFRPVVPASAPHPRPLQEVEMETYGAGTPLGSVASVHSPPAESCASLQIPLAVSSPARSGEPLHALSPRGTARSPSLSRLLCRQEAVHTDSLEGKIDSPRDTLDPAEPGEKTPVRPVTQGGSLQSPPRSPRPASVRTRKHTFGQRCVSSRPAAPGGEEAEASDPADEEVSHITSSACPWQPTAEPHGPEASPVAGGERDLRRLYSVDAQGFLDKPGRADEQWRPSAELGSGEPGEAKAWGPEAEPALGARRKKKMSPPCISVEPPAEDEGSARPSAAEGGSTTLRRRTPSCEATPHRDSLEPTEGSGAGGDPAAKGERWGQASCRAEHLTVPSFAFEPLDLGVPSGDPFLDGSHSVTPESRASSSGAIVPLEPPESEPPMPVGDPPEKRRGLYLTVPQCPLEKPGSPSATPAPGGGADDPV
The depositor's hits bear a star; x = not tested or not shown. Most compounds without a hit are left out; they make up all but 27% or so of the library.

SMILES	CYP2C19 inhib	CYP2C9 inhib	CYP2C9 act	CYP2C19 activ	Cav32 inh
COC(=O)[C@@]1(C)CC[C@]2(C)CC[C@@]3(C)C(=CC(=O)C4[C@@]5(C)CC[C@H](O)C(C)(C)[C@@H]5CC[C@]43C)[C@H]2C1 (stereo not given in full)	x	x	x	x	0.273
COc1cccc(NC(=O)c2cccc(OC)c2OC)c1	81.0*	-73.2	1.7	0.2	-1.36
Cn1c(SCc2nc(-c3cccs3)no2)nnc1C1CCCCC1	78.0*	45.8	0.5	0.2	-0.335
O=C(COc1ccc2ccccc2c1CN1CCOCC1)N1CCc2ccccc21	26.1	24.0	0.8	0.7	-0.904
CCOC(=O)C1CCN(S(=O)(=O)c2ccc(C)cc2)CC1	81.1*	26.7	0.7	0.2	x
CCC1CCCCN1C(=O)CSc1nnc(-c2cccs2)o1 (stereo not given)	98.0*	20.5	0.8	0	0.114
COc1ccc(CCN(CC(=O)NC2CCCC2)C(=O)CCC(=O)Nc2cc(C)on2)cc1OC	6.2	29.9	0.7	0.9	0.0604
COc1ccc(CC(NC(C)=O)C(=O)NC2CCN(c3nnnn3-c3ccccc3)CC2)cc1 (stereo not given)	-16.9	-17.8	1.2	1.2	-0.0188
CCCCn1nnnc1SCC(=O)Nc1ccc(F)cc1	97.3*	71.2*	0.3	0	2.09
CCCCN1CN(S(=O)(=O)c2cccs2)c2nc3ccccc3nc21	1.9	-1.7	1	1	0.576
CC(C)CC(c1nnnn1CCc1ccccc1)N1CCN(C(=O)c2ccco2)CC1 (stereo not given)	80.1*	98.5*	0	0.2	0.0866
COc1cccc(-c2cn3nc(C)c(C)nc3n2)c1	82.7*	49.5	0.5	0.2	0.0358
CCOC(=O)C1=C(O)C(Nc2nc3ccccc3s2)(C(F)(F)F)N=C1C (stereo not given)	97.6*	42.1	0.6	0	x
CCCCC(=O)Nc1cc(NC(=O)CC)ccc1Cl	7.4	6.5	0.9	0.9	0.345
COCCn1c(SCC(=O)Nc2cc(C)cc(C)c2)nnc1C(C)C	60.7*	21.2	0.8	0.4	0.043
CCOC(=O)C1CCN(S(=O)(=O)c2ccc(NC(=O)OC)cc2)CC1	24.3	19.1	0.8	0.8	1.1
CC1(C)CC(=O)C2=C(C1)N(c1ccc(F)cc1)C(=O)NC2(C(F)(F)F)C(F)(F)F	0.1	0.6	1	1	0.609
Cc1ccc(/C=C/c2ccc(=O)n(Cc3ccccc3Cl)n2)cc1	-0.1	38.8	0.6	1	-0.639
CCCNC(=O)C1CNc2ccccc2O1 (stereo not given)	-8.3	-3.2	1	1.1	-0.438
Cc1ccc(S(=O)(=O)N2CCN(C(=O)CN3CCOCC3)C2c2ccccc2)cc1 (stereo not given)	11.9	6.2	0.9	0.9	0.0162
O=C(Cc1cccs1)Nc1nc(-c2ccc(F)cc2F)cs1	17.8	56.2*	0.4	0.8	-2.97
Cc1cc(C(F)(F)F)nn1CC(=O)NNC(=S)Nc1ccc(F)cc1	31.4	31.5	0.7	0.7	-0.0208
CCOc1ccc(CNC(=O)NS(=O)(=O)c2ccc(OC)cc2)cc1	-8.4	1.6	1	1.1	-2.23
Cc1ccccc1OCCCC(=O)Nc1ccccc1C(F)(F)F	32.4	-121.6	2.2*	0.7	-1.63
c1coc(Cn2c(SCc3nc4ccccc4[nH]3)nnc2-c2cccs2)c1	97.5*	92.1*	0.1	0	-0.171
SMILES	CYP2C19 inhib	CYP2C9 inhib	CYP2C9 act	CYP2C19 activ	Cav32 inh
CC(C)NC(=O)C12CC3CC(C1)CC(n1cnc(Cl)n1)(C3)C2	15.7	10.6	0.9	0.8	0.411
Cn1c(-c2ccc(F)cc2)cnc1NCc1ccc(C#N)cc1	64.4*	56.6*	0.4	0.4	0.952
COc1ccnc(Oc2ccc(F)cc2)c1C(=O)N/C=N/OCc1ccc(F)cc1Cl	-0.1	17.8	0.8	1	-2.07
O=C1CC(=O)C(n2cncn2)C(c2ccc(Cl)cc2)C1 (stereo not given)	6.5	10.0	0.9	0.9	0.952
Cc1ccc(C(=C2C3C=CC2C2C(=O)NC(=O)C32)c2ccc(C)cc2)cc1 (stereo not given)	17.7	2.8	1	0.8	0.104
COc1c(C)cccc1C(=O)Nc1ccc(N2CCOCC2)c(Cl)c1	10.9	-71.2	1.7	0.9	-2.24
CCc1cc2c(SCC(=O)c3ccc(Cl)s3)ncnc2s1	81.8*	82.1*	0.2	0.2	0.15
CCCn1c(NC(=O)c2ccc(Br)cc2)nc2ccccc21	8.0	4.1	1	0.9	0.557
CCCCNC(=S)NNC(=O)c1ccoc1C	35.4	3.2	1	0.6	0.147
CCOc1cc(-c2c(C#N)c(N)nc3c2CCCC3C)ccc1O (stereo not given)	35.9	20.8	0.8	0.6	-3.02
COc1ccc(/C(N)=N/OC(=O)c2cccc([N+](=O)[O-])c2)cc1	-8.9	-5.8	1.1	1.1	-0.0337
COc1ccc(CCNC(=O)NC23CC4CC(CC(C4)C2)C3)cc1	52.6*	22.9	0.8	0.5	0.577
O=C1OC(Nc2ccc3c(c2)OCO3)c2ccccc21 (stereo not given)	63.7*	25.6	0.7	0.4	0.5
NC(=O)SCC(=O)Nc1ccc(Cl)c(Cl)c1	46.2	73.7*	0.3	0.5	x
COC(=O)CCSCc1cn2cc(Cl)ccc2n1	31.4	-1.0	1	0.7	-1.35
O=C(NCc1ccccc1)c1cccc(COc2cccc(Cl)c2)c1	19.6	17.7	0.8	0.8	-3.76
CN(C)c1ccc(C2NCC(CCl)O2)cc1 (stereo not given)	16.9	-8.3	1.1	0.8	0.024
CCOc1ccc(NS(=O)(=O)c2ccc(NC(=S)NC(=O)CC(C)C)cc2)cc1	89.7*	99.4*	0	0.1	-1.38
Cc1ccc(S(=O)(=O)N(C)CC(=O)N2CCCc3ccccc32)cc1	29.5	-172.4	2.7*	0.7	0.0234
CCOC(=O)C1(CCSC)NC(c2ccco2)C2C(=O)N(C)C(=O)C21 (stereo not given)	5.8	-7.4	1.1	0.9	2.37
C=CCn1c(SCC(=O)Nc2ccc3c(c2)OCO3)nnc1-c1ccccc1OC	83.3*	89.3*	0.1	0.2	-0.264
O=C(Cc1sc(-c2ccccc2)nc1-c1ccccc1)Nc1ccccc1	0.2	51.9*	0.5	1	0.244
CC(C)(C)NC(=O)c1cc(F)c(F)cc1Cl	-3.7	11.1	0.9	1	0.415
O=C(CSc1nnc2ccccn12)c1ccc2c(c1)OCCO2	82.1*	6.4	0.9	0.2	-0.0956
O=C(NNS(=O)(=O)c1ccccc1)c1sccc1-n1cccc1	39.7	33.6	0.7	0.6	0.116
O=S(=O)(NCCSc1nnnn1-c1ccccc1)c1cccs1	98.6*	6.4	0.9	0	-1.1
C#CC(CC)(CC)NC(=S)Nc1cccc(C(C)=O)c1	x	x	x	x	-0.758
CCOCc1nnc(NC(=O)c2c(OC)cccc2OC)s1	7.6	-0.5	1	0.9	0.459
Cc1ccc(N(CC(O)Cn2c3ccccc3c3ccccc32)S(C)(=O)=O)c(C)c1 (stereo not given)	7.9	5.5	0.9	0.9	0.387
O=C(Nc1nccc(-c2cccs2)n1)c1ccccc1Cl	27.7	5.0	0.9	0.7	0.5
